Measurements: the supplement of paper PMC10849652
The full data set covers some 7,900 targets. This sample favours those with a hit. About 0.6% of all pairs of compound and target were hits.

Experiments:
Assay in all cases: log2 fold change, soluble protein after heating vs DMSO (PISA); higher = thermal stabilisation; K562 cells, 10 uM, 30 min; active = over 0.2 and 3.5 SD of the protein, either way, in both replicates (recomputed)
IRAK-1-4 Inhibitor I = compound: C1COCCN1CCN2C3=CC=CC=C3N=C2NC(=O)C4=CC(=CC=C4)[N+](=O)[O-] [IRAK-1-4 Inhibitor I]
Summary of the method: (§1)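 Soluble protein was quantified by TMTpro 16plex LC-MS/MS after channel sums were equalised. It was obtained as the supernatant after 21,000xg for 90 min from pooled aliquots of K562 cells (2×10^6 cells/mL, 10 μM compound, 30 min) heated for 3 min across 48°C-58°C and extracted in PBS with 0.5% NP-40 at 4°C. Thermal stability values are relative to control samples and come from duplicates. They are given as log2 fold changes.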

ibrutinib = compound: C=CC(=O)N1CCC[C@@H](n2nc(-c3ccc(Oc4ccccc4)cc3)c3c(N)ncnc32)C1 [ibrutinib]
Summary of the method: as §1

[1] = compound: CC(=O)c1cnc2ccc(-c3cc(Cl)c(O)c(Cl)c3)nc2c1N[C@H]1CC[C@H](CN(C)C)CC1
Summary of the method: as §1

ralimetinib = compound: CC(C)(C)Cn1c(N)nc2ccc(-c3[nH]c(C(C)(C)C)nc3-c3ccc(F)cc3)nc21 [ralimetinib]
Summary of the method: as §1

[2] = compound: CC(C)(O)CC(=O)NCCn1ccc2ncnc(Nc3ccc(Oc4cccc(C(F)(F)F)c4)c(Cl)c3)c21
Summary of the method: as §1

[3] = compound: CC(C)C1=C2N=C(C=C(N2N=C1)NCC3=CC=CC=C3)NCCCCCCN
Summary of the method: as §1

[4] = compound: CC(C)C[C@@H](C=O)NC(=O)[C@H](CC(C)C)NC(=O)[C@H](CC(C)C)NC(=O)OCc1ccccc1
Summary of the method: as §1

pinometostat = compound: CC(C)N(C[C@H]1O[C@@H](n2cnc3c(N)ncnc32)[C@H](O)[C@@H]1O)[C@H]1C[C@@H](CCc2nc3cc(C(C)(C)C)ccc3[nH]2)C1 [pinometostat]
Summary of the method: as §1

[5] = compound: CC1=C(C(CC(=O)N1)C2=CC=C(C=C2)C(F)(F)F)C(=O)NC3=C(C=C4C(=C3)C=NN4)F
Summary of the method: as §1

[6] = compound: CC1=C(C2=C(C=C1)C(=O)C3=CC=CC=C3N2CCCN)C
Summary of the method: as §1

[7] = compound: CC1=C(C=C(C=C1)NC(=O)C2=CC(=CC=C2)C(C)(C)C#N)NC3=CC4=C(C=C3)N=CN(C4=O)C
Summary of the method: as §1

[8] = compound: CC1=C(C=C(C=C1)NC(=O)C2=CC(=CC=C2)N(C)C)NC(=O)C3=CC=C(C=C3)O
Summary of the method: as §1

[9] = compound: CC1=CC=C(C=C1)SC2=C3C=C(SC3=CN=C2)C(=O)N
Summary of the method: as §1

[10] = compound: CC1=NC(=CC=C1)C2=C(N=C(N2)C(C)(C)C)C3=CC4=NC=CN=C4C=C3
Summary of the method: as §1

Nexturastat A = compound: CCCCN(Cc1ccc(C(=O)NO)cc1)C(=O)Nc1ccccc1 [Nexturastat A]
Summary of the method: as §1

vemurafenib = compound: CCCS(=O)(=O)Nc1ccc(F)c(C(=O)c2c[nH]c3ncc(-c4ccc(Cl)cc4)cc23)c1F [vemurafenib]
Summary of the method: as §1

[11] = compound: CCCS(=O)(=O)Nc1ccc(F)c(C(=O)c2c[nH]c3ncc(Cl)cc23)c1F
Summary of the method: as §1

[12] = compound: CCCc1cc(C)[nH]c(=O)c1CNC(=O)c1cc(-c2ccnc(N3CCN(C)CC3)c2)cc2c1cnn2C(C)C
Summary of the method: as §1

givinostat = compound: CCN(CC)Cc1ccc2cc(COC(=O)Nc3ccc(C(=O)NO)cc3)ccc2c1 [givinostat]
Summary of the method: as §1

barasertib = compound: CCN(CCCOc1ccc2c(Nc3cc(CC(=O)Nc4cccc(F)c4)[nH]n3)ncnc2c1)CCOP(=O)(O)O [barasertib]
Summary of the method: as §1

Measured: log2 fold change

PELO (UniProt Q9BRX2)
inactive: IRAK-1-4 Inhibitor I -0.073 | ibrutinib 0.071 | [1] -0.106 | ralimetinib 0.122 | [2] -0.128 | [4] 0.058 | pinometostat 0.201 | [5] 0.019 | [6] 0.088 | [7] -0.005 | [8] -0.051 | [9] 0.042 | [10] -0.039 | Nexturastat A 0.161 | vemurafenib -0.13 | [11] 0.007 | [12] 0.055 | givinostat 0.192 | barasertib 0.045
active: [3] -0.361

QRICH1 (UniProt Q2TAL8)
inactive: IRAK-1-4 Inhibitor I -0.108 | ibrutinib -0.024 | [1] 0.048 | ralimetinib 0.055 | [2] -0.237 | [3] -0.321 | [4] 0.08 | pinometostat 0.026 | [5] 0.029 | [6] -0.08 | [7] 0.064 | [8] -0.021 | [9] 0.06 | [10] 0.192 | Nexturastat A 0.158 | vemurafenib 0.173 | [11] 0.122 | [12] -0.215 | givinostat 0.07 | barasertib 0.214

PCK2 (UniProt Q16822)
inactive: IRAK-1-4 Inhibitor I -0.029 | ibrutinib 0.021 | [1] -0.013 | ralimetinib -0.059 | [2] -0.019 | [3] 0.063 | [4] 0.035 | pinometostat -0.011 | [5] -0.005 | [6] 0.053 | [7] -0.002 | [8] -0.064 | [9] -0.008 | [10] 0.045 | Nexturastat A -0.065 | vemurafenib -0.006 | [11] 0.002 | [12] 0.014 | givinostat -0.13 | barasertib 0.011

PDS5B (UniProt Q9NTI5)
Chain of UniProt Q9NTI5 (Q9NTI5 whole entry, looked up): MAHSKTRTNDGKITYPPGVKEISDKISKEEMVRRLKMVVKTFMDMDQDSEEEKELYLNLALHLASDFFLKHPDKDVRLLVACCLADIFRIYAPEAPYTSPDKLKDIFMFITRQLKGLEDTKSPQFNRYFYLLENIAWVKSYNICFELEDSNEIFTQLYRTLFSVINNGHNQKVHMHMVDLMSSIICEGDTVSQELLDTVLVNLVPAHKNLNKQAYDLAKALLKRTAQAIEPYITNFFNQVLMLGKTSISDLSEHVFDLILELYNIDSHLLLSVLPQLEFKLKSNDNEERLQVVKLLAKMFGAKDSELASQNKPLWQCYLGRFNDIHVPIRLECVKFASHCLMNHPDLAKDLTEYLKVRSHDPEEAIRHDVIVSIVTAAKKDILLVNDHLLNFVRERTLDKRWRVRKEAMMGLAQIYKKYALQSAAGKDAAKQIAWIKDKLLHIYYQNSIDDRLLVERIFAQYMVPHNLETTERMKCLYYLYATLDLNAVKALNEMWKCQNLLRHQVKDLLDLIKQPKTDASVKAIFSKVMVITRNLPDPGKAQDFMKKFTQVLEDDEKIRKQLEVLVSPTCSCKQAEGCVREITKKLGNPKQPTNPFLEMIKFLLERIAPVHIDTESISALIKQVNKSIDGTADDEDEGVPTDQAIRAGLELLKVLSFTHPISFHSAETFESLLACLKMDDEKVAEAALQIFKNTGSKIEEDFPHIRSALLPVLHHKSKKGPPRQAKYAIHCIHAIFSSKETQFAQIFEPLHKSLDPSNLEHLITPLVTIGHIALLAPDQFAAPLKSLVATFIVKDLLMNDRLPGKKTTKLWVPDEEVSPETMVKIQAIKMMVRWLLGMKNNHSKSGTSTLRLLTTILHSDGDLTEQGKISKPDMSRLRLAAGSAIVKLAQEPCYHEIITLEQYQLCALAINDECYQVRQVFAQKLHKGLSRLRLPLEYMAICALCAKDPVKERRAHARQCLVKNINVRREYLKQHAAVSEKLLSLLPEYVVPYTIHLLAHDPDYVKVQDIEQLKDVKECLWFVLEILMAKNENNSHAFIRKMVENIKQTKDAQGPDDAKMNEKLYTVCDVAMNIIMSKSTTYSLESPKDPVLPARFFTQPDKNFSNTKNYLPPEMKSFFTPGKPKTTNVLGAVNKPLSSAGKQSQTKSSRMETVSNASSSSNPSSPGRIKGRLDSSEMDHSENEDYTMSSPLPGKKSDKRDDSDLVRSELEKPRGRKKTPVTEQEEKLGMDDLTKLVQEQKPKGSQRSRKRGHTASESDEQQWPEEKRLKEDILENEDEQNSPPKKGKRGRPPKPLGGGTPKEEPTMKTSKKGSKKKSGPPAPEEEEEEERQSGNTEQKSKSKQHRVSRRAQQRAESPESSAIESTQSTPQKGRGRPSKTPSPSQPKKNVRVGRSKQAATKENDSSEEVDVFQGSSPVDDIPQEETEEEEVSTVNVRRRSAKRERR
inactive: IRAK-1-4 Inhibitor I -0.184 | ibrutinib -0.102 | [1] -0.052 | ralimetinib -0.01 | [2] -0.093 | [3] -0.166 | [4] 0.124 | pinometostat 0.093 | [5] -0.078 | [6] 0.02 | [7] -0.088 | [8] 0.086 | [9] 0.176 | [10] 0.109 | Nexturastat A -0.011 | vemurafenib -0.032 | [11] 0.32 | [12] -0.058 | givinostat 0.135 | barasertib 0.047

PTP4A2 (UniProt Q12974)
Chain of UniProt Q12974 (Q12974 whole entry, looked up): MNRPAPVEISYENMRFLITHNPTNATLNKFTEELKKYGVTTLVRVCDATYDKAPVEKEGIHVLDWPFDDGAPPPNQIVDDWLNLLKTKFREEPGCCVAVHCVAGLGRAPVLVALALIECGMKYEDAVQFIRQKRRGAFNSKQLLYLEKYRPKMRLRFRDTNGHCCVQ
inactive: IRAK-1-4 Inhibitor I 0.019 | ibrutinib 0.16 | [1] 0.065 | ralimetinib 0.051 | [2] -0.051 | [3] 0.035 | [4] -0.157 | pinometostat -0.044 | [5] 0.191 | [6] -0.164 | [7] 0.026 | [8] -0.045 | [9] 0.012 | [10] 0.076 | Nexturastat A -0.069 | vemurafenib -0.002 | [11] -0.129 | [12] 0.02 | givinostat -0.022 | barasertib -0.006

PRKCB isoform 2 (UniProt P05771)
inactive: IRAK-1-4 Inhibitor I 0.027 | ibrutinib -0.009 | ralimetinib 0.022 | [2] -0.057 | [3] -0.049 | [4] 0.028 | pinometostat 0.014 | [5] 0.013 | [6] -0.025 | [7] 0.005 | [8] -0.014 | [9] -0.003 | [10] 0.01 | Nexturastat A -0.01 | vemurafenib 0.009 | [11] -0.007 | [12] 0.002 | givinostat 0.001 | barasertib 0.015
active: [1] -0.373

PJA2 (UniProt O43164)
Chain of UniProt O43164 (O43164 whole entry, looked up): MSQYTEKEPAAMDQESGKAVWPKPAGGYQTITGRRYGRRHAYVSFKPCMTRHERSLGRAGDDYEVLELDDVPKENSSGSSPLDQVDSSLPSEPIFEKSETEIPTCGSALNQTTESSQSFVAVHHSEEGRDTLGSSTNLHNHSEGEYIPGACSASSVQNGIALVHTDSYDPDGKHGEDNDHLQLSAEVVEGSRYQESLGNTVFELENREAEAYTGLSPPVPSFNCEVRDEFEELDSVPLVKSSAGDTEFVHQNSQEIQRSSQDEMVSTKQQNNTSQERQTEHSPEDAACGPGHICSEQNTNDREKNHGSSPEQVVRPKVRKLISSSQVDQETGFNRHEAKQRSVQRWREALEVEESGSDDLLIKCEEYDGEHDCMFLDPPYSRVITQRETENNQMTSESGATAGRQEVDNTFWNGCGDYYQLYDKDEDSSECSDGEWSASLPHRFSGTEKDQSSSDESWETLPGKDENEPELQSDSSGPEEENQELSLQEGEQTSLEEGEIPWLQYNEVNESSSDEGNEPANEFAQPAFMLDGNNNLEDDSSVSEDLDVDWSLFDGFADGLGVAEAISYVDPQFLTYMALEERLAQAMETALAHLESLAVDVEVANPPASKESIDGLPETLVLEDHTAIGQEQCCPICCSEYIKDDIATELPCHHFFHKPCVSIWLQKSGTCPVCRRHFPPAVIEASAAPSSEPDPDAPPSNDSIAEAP
active: [6] -0.308
inactive: IRAK-1-4 Inhibitor I 0.061 | ibrutinib 0.023 | [1] 0.091 | ralimetinib -0.004 | [2] -0.02 | [3] -0.013 | [4] 0.169 | pinometostat -0.005 | [5] 0.05 | [7] -0.059 | [8] 0.019 | [9] -0.008 | [10] -0.019 | Nexturastat A 0.188 | vemurafenib -0.024 | [11] -0.062 | [12] -0.024 | givinostat 0.017 | barasertib -0.004

PRPF31 (UniProt Q8WWY3)
inactive: IRAK-1-4 Inhibitor I -0.066 | ibrutinib -0.028 | [1] -0.3 | ralimetinib 0.069 | [2] -0.144 | [3] -0.387 | [4] 0.004 | pinometostat 0 | [5] -0.016 | [6] -0.271 | [7] 0.021 | [8] -0.12 | [9] 0 | [10] 0.067 | Nexturastat A -0.01 | vemurafenib -0.017 | [11] 0.087 | [12] 0.106 | givinostat 0.065 | barasertib 0.096

POLR3K (UniProt Q9Y2Y1)
Chain of UniProt Q9Y2Y1 (Q9Y2Y1 whole entry, looked up): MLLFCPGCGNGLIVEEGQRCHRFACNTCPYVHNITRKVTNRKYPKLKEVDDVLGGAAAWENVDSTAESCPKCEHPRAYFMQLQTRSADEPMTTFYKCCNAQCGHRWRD
inactive: IRAK-1-4 Inhibitor I 0.026 | ibrutinib 0.044 | [1] -0.013 | ralimetinib -0.084 | [2] -0.07 | [3] 0.124 | [4] 0.089 | pinometostat 0.043 | [5] 0.032 | [6] -0.039 | [7] -0.028 | [8] 0.098 | [9] 0 | [10] -0.014 | Nexturastat A -0.04 | vemurafenib -0.067 | [11] -0.066 | [12] -0.038 | givinostat -0.013 | barasertib 0.003

RAB11FIP1 (UniProt Q6WKZ4)
Chain of UniProt Q6WKZ4 (Q6WKZ4 whole entry, looked up): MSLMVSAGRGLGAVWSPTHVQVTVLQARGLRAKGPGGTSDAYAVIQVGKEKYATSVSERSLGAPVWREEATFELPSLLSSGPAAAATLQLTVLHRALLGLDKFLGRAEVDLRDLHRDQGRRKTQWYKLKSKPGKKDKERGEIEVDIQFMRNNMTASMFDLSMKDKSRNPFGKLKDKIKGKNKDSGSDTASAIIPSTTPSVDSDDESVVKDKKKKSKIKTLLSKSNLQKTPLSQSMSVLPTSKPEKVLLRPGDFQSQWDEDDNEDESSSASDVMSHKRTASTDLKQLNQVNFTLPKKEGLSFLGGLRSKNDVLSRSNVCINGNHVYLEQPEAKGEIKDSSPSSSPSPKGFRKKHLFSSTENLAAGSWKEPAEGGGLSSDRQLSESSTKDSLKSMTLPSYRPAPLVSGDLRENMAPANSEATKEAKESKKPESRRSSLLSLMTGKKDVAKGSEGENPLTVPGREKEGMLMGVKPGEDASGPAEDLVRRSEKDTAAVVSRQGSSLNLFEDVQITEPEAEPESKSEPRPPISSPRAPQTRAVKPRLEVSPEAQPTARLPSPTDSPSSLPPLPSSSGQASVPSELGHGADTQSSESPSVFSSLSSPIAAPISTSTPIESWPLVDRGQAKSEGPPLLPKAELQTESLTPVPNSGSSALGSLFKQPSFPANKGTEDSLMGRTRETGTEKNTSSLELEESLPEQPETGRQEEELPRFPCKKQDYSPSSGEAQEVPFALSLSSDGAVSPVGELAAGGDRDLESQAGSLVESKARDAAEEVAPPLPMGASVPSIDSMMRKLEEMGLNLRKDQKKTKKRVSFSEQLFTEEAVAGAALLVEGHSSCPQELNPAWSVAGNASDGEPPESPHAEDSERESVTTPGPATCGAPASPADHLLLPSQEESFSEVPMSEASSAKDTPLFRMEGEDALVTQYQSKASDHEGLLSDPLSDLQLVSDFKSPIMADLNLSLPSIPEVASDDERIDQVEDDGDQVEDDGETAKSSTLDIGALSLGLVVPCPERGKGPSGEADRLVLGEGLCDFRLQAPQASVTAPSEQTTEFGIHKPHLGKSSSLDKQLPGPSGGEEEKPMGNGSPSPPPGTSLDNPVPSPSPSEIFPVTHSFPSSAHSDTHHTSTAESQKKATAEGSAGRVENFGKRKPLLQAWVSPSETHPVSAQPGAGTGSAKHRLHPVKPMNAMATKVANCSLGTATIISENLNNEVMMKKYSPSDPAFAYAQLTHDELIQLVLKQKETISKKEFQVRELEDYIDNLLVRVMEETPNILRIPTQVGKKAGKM
inactive: IRAK-1-4 Inhibitor I 0.014 | ibrutinib -0.009 | [1] -0.067 | ralimetinib 0.023 | [2] -0.016 | [3] -0.118 | [4] -0.004 | pinometostat 0.059 | [5] -0.021 | [6] 0.041 | [7] -0.009 | [8] 0.001 | [9] 0.015 | [10] -0.018 | Nexturastat A 0.034 | vemurafenib 0.006 | [11] 0.063 | [12] 0.009 | givinostat 0.015 | barasertib 0.014

PPP4R3B (UniProt Q5MIZ7)
inactive: IRAK-1-4 Inhibitor I 0.027 | ibrutinib -0.024 | [1] -0.018 | ralimetinib -0.014 | [2] 0.095 | [3] -0.069 | [4] -0.023 | pinometostat -0.021 | [5] 0.034 | [6] -0.069 | [7] 0.006 | [8] 0.014 | [9] 0.008 | [10] 0.024 | Nexturastat A -0.063 | vemurafenib 0.017 | [11] 0.009 | [12] -0.017 | givinostat 0.049 | barasertib 0.029

PPP2R5C isoform 4 (UniProt Q13362)
Chain of UniProt Q13362 (Q13362 whole entry, looked up): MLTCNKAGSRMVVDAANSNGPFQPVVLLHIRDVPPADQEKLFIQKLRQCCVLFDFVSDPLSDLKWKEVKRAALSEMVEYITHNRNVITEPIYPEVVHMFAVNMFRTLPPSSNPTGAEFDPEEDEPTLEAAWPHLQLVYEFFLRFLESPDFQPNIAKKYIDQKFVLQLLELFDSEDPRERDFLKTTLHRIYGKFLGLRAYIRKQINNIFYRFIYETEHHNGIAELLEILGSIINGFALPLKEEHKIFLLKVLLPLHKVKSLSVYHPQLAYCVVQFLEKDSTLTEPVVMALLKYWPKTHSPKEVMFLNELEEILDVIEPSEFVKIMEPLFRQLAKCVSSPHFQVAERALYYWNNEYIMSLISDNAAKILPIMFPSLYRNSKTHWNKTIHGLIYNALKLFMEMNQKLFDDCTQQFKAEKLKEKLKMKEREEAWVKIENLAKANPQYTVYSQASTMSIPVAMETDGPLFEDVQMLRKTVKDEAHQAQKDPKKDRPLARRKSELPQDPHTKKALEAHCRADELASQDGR
inactive: IRAK-1-4 Inhibitor I 0.027 | ibrutinib -0.051 | [1] 0.019 | ralimetinib -0.15 | [2] -0.07 | [3] -0.02 | [4] 0.034 | pinometostat 0.043 | [5] 0.016 | [6] -0.032 | [7] -0.016 | [8] 0.004 | [9] 0.014 | [10] -0.064 | Nexturastat A 0.016 | vemurafenib 0.074 | [11] -0.004 | [12] -0.027 | givinostat -0.001 | barasertib 0.057

PTPN23 (UniProt Q9H3S7)
inactive: IRAK-1-4 Inhibitor I -0.008 | ibrutinib -0.052 | [1] -0.044 | ralimetinib 0.013 | [2] -0.061 | [3] -0.095 | [4] 0.038 | pinometostat -0.009 | [5] -0.036 | [6] 0.046 | [7] -0.062 | [8] -0.049 | [9] -0.009 | [10] 0.002 | Nexturastat A -0.015 | vemurafenib 0.025 | [11] 0.051 | [12] 0.088 | givinostat 0.107 | barasertib 0.047

PLA2G15 (UniProt Q8NCC3)
Chain of UniProt Q8NCC3 (Q8NCC3 whole entry, looked up): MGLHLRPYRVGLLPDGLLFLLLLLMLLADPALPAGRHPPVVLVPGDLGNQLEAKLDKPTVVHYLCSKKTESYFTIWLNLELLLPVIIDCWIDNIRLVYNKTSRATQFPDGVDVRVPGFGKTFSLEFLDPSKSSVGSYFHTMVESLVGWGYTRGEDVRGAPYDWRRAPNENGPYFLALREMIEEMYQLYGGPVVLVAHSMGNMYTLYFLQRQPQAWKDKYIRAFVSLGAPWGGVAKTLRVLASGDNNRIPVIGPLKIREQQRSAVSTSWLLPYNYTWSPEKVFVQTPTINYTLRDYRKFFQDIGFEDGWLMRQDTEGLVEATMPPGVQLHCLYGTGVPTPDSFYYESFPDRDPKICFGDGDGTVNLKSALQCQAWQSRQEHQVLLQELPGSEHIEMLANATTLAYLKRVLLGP
inactive: IRAK-1-4 Inhibitor I 0.071 | ibrutinib -0.012 | [1] -0.018 | ralimetinib -0.057 | [2] -0.004 | [3] -0.024 | [4] 0.113 | pinometostat 0.006 | [5] -0.031 | [6] -0.141 | [7] 0.04 | [8] -0.013 | [9] 0.005 | [10] -0.026 | Nexturastat A 0.089 | vemurafenib 0.044 | [11] 0.001 | [12] -0.063 | givinostat 0.019 | barasertib 0.024

PRPF38A (UniProt Q8NAV1)
Chain of UniProt Q8NAV1 (Q8NAV1 whole entry, looked up): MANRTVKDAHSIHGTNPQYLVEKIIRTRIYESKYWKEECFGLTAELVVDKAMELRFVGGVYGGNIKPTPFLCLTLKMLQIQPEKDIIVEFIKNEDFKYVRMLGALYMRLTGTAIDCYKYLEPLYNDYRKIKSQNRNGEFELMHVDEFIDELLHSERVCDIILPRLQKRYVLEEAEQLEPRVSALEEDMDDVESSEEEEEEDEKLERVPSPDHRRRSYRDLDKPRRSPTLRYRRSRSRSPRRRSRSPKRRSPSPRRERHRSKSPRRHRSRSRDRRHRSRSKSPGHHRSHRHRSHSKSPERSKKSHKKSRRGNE
inactive: IRAK-1-4 Inhibitor I 0.011 | ibrutinib -0.051 | ralimetinib 0.03 | [2] 0.012 | [3] -0.029 | [4] 0.005 | pinometostat 0.027 | [5] 0.045 | [6] -0.014 | [7] 0.005 | [8] -0.023 | [9] -0.058 | [10] 0.017 | Nexturastat A 0.019 | vemurafenib -0.118 | [11] -0.089 | [12] 0.065 | givinostat 0.005 | barasertib -0.024
active: [1] -0.237

PPP2R5C isoform 5 (UniProt Q13362)
inactive: IRAK-1-4 Inhibitor I -0.023 | ibrutinib 0.041 | [1] -0.059 | ralimetinib -0.044 | [2] -0.072 | [3] -0.061 | [4] 0.031 | pinometostat 0.011 | [5] 0.005 | [6] -0.018 | [7] 0.001 | [8] -0.045 | [9] 0.012 | [10] 0.052 | Nexturastat A -0.171 | vemurafenib 0.066 | [11] 0.038 | [12] 0.032 | givinostat 0.059 | barasertib 0.018
